# Rows were chosen to be rich in hits. Some 12% of all compounds tested hit in one or more screens of this group.
# RORgamma inh – ROR gamma (mouse) transcription inhibition; 310,000 compounds, 5.4% hits; P51450; Potency, µM (series often up to 53.6 µM), for inactives: at the highest dose activity change, negative = inhibition, hits mostly inhibitors; AID 2551; Drosophila S2 Gal4-RORgamma UAS-luciferase reporter, 20 h; note: nearly all actives have a fitted effect of over 60% in size
#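 Luciferase reporter read in Schneider cells carrying Gal4-RORγ (mouse) and UAS-Photinus luciferase; cells given compound 1 h before 700 uM copper sulfate induction, then incubated 20 h at ambient temperature.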
# Gal4-VP16 FLuc – inhibits Gal4-VP16 luciferase reporter, ROR gamma counter-screen. Drosophila S2 Gal4-VP16 UAS-luciferase, luminescence, 20 h. Potency, µM (top dose mostly 53.6 µM), without a hit: at the top dose activity, negative = inhibition, hits mostly inhibitors. 310,000 compounds, 3.5% hits;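 note: Gal4-VP16 expression switched on by copper sulfate through the metallothionein promoter; nearly all actives have a fitted effect of over 50% in size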
# Sfp inh – inhibitors of Bacillus subtilis Sfp phosphopantetheinyl transferase. Biochemical Sfp PPTase activity, qHTS. Potency, µM, for inactives: largest response in the series, negative = inhibition, hits mostly inhibitors. Q9F4F7. 310,000 compounds, 3.5% hits;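 note: the enzyme is Sfp with the accession as filed and its product quenches rhodamine fluorescence; 0% = enzyme reaction without inhibitor and -100% = no enzyme wells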
#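 Reaction rates are the 30-min fluorescence difference (ex 525, em 598 nm) in wells containing 15 nM Sfp, 5 uM rhodamine-CoA and 12.5 uM BHQ-2-YbbR at pH 7.6 with 10 mM MgCl2.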
# ALDH1A1 block – inhibitors of human aldehyde dehydrogenase 1A1. P00352. Purified ALDH1A1, NADH fluorescence, propionaldehyde substrate. Potency, µM (doses to about 75.3 µM), without a hit: top-dose activity, negative = inhibition, actives largely listed as inhibitors. 220,000 compounds, 7.3% hits. AID 1030; active = well fitted inhibition curve with a large enough effect, not every such curve was filed as active; inconclusive = small, poorly fitted or top-dose-only effect, or another doubt; inactive = no such curve, though single readings can be large or run the other way;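 note: plate controls were no enzyme wells and a reference inhibitor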
# Target sequence (P00352 whole entry, looked up): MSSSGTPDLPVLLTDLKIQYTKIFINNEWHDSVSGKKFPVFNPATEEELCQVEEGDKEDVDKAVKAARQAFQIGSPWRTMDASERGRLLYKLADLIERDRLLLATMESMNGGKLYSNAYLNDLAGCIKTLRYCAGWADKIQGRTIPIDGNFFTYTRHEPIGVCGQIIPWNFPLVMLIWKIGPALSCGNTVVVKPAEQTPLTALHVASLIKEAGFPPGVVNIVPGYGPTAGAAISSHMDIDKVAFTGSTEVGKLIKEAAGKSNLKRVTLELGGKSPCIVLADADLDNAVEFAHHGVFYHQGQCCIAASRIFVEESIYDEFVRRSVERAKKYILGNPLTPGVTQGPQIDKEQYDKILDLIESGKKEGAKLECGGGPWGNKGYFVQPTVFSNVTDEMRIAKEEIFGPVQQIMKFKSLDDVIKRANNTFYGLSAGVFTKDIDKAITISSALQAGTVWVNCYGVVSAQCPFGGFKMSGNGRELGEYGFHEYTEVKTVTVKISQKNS
# PLK1 PBD inh – inhibitors of human PLK1 polo-box domain binding | Potency, µM, for inactives: max response, negative = inhibition, usual class: inhibitors | Plk1 PBD binding of FITC phosphopeptide, fluorescence polarization | 360,000 compounds, 2.8% hits; note: series mostly up to about 57 µM; nearly all actives have a fitted effect of over 65% in size
# An asterisk follows results filed as active; ? = inconclusive; · = no result shown; ! = a repeat was not active; [ ] = remark or other dose. Unless noted, calls come from the whole dose curve; as a rule, active = well fitted curve in the direction sought with a large enough effect; inconclusive = small, poorly fitted or top-dose-only effect, or another doubt; inactive = no such curve, though single readings can be large; an effect the other way counts as inactive or inconclusive. Unless noted, % is set by controls: 0 for no effect and ±100 for the full control effect; potency is the fitted concentration of half-maximal effect.
SMILES,RORgamma inh,Gal4-VP16 FLuc,Sfp inh,ALDH1A1 block,PLK1 PBD inh
O=C(Oc1ccc2ccc(OC(=O)N3CCCCCC3)cc2c1)N1CCCCCC1,-4%,?,-2%,-9%,8%
c1cc(CCN2CCCCC2)ccn1,·,·,·,11%[13.5 µM],·
CCn1nc(-c2ccccc2)nc2c(=O)n(C)c(=O)nc1-2,0.89µM*,1.3µM*,22%,?,?
COc1ccc(NC2=NC(C)(C)CS2)cc1,-40%,-3%,56µM*,8%,21µM*
ClCCCCl,-2%,5%,·,17%,·
CCCCC/C=C\C/C=C\C/C=C\C/C=C\CCCC(=O)NCC(=O)O,19%,-4%,79µM*!,5%,·
c1ccc2c(c1)OCC(C1=NCCN1)O2 (stereo not drawn),16µM*!,-1%,10%,?,-4%
CCCN1CCC[C@@H]2Cc3cn[nH]c3C[C@H]21,-1%,4%,?,2%,·
COC(=O)C(C#N)C(c1cccnc1)c1c(C)[nH][nH]c1=O (stereo not drawn),-24%,-4%,?,?,?
CCCn1c(C)cc(C=O)c1C,18%,-7%,15%,7.1µM*,-11%
COc1ccc(CC2C(=O)NC(=O)N(c3ccccc3)C2=O)c(OC)c1 (stereo not drawn),-8%,2%,89µM*,?,-14%
CCCCC/C=C\C/C=C\C/C=C\C/C=C\CCCC(=O)NCCCC(=O)O,-1%,9%,?,-1%,·
CCOC(OCC)P(=O)(O)CCCN,12%,7%,20%,3%,·
CN1C(=O)/C(=C\c2ccc(N3CCCCC3)o2)C(=O)NC1=S,-27%,-7%,-14%,?,68%
COc1cc2c(cc1OC)-c1c(OC)c(OC)c(C=O)c3c1[C@H](C2)N(C)CC3,-1%,1%,-8%,?,·
CCCCC/C=C\C/C=C\C/C=C\C/C=C\CCCC(=O)NC(C)C(=O)O (stereo not drawn),-17%,-4%,2%,-4%,·
COc1cccc(CNC(=O)CSc2ccc(-c3ccco3)nn2)c1,1%,-7%,22µM*,13µM*,-6%
CCCCC(=O)N/N=C/c1c(O)n(CC)c(=S)[nH]c1=O,11µM*,?,-1%,-7%,2%
Cc1cccc(N2C(=O)NC(=O)/C(=C\C=C\c3ccco3)C2=O)c1,-117%,?,45µM*,·,?
CN1C2CCC1C(COC(=O)c1ccccc1)C(O)C2 (stereo not drawn),-21%,-1%,12%,9%,-13%
Oc1ccc2c3c1O[C@H]1c4c(c5ccccc5n4Cc4ccccc4)C[C@]4(O)[C@H](C2)N(CC2CC2)CC[C@@]314,?,-28%,-10%,-6%,·
COC(=O)COc1ccc(Cl)cc1Cl,-1%,2%,4%,1%,·
c1ccc(CCN2CCOCC2)nc1,·,·,·,-6%[13.5 µM],·
CCOP(=O)(/C(C#N)=C(\C)O)c1ccccc1 (stereo not drawn),8%,-7%,20%,?,21µM*
CC(C)CON=O,-12%,-4%,·,32µM*,·
SMILES,RORgamma inh,Gal4-VP16 FLuc,Sfp inh,ALDH1A1 block,PLK1 PBD inh
Clc1cccc(CN2CCCCC2c2cccnc2)c1 (stereo not drawn),0%,?,50µM*,?,-3%
C/C(=N\NC(=O)c1ccccc1O)c1c(O)n(C2CCCCC2)c(=O)[nH]c1=O,5µM*,11µM*,10%,·,-5%
C=CCCl,-4%,-3%,·,6%,·
CSc1ccc(C(=O)C2CCCN(Cc3cc4ccccc4[nH]3)C2)cc1 (stereo not drawn),3%,-8%,-12%,-13%,30µM*
C=C(C)[C@H]1O[C@H]2CC[C@@]3(C)[C@@](O)(CC[C@H]4[C@@H]5OC(C)(C)[C@H]6C[C@@H]7C(=C)Cc8c(Cl)cc9[nH]c(c5c9c8[C@@]76O)[C@@]43C)[C@]23O[C@@H]3[C@H]1O,·,·,16%,0%,·
[Cl][In]([Cl])[Cl],21%,7%,45µM*,8%,·
COC(=O)[C@H]1[C@H](c2ccccc2)C(=O)[C@@]2(O)c3ccccc3O[C@@]12c1ccccc1,-12%[10 µM],-6%[10 µM],11%,1%[13.5 µM],·
C[C@@H](Cc1cccc(C(F)(F)F)c1)NCCCc1ccccc1,22µM*,-11%,-21%,1%,·
COC(=O)C(O)(c1ccc(N(C)C(=O)c2cccs2)cc1)C(F)(F)F (stereo not drawn),-3%,-5%,-8%,2%,24µM*
CCn1c(C)cc(/C=C2\C(=O)NC(=O)N(c3ccccc3C)C2=O)c1C,-12%,18%,10%,-13%,-10%
C[C@]12CC[C@@H]3[C@H](CCC4=CC(=O)CC[C@]43C)[C@]1(O)CC[C@@]2(O)C(=O)CO,·,·,·,8%[13.5 µM],·
CCCCCCn1c(O)c(C=NC2CCCCC2N)c(=O)[nH]c1=O (stereo not drawn),-14%,3%,7%,-3%,0%
O=[As]O[As]=O (stereo not drawn),-1%[10 µM],-4%,23%,·,·
COc1ccc(OC)c(N2C(=O)/C(=C/c3ccco3)C(=O)NC2=S)c1,-18%,-13%,18µM*,·,2.4µM*
C=C(Cl)CCl,6%,7%,·,20µM*,·
O=C(O)Cn1cc(/C=C2\C(=O)NC(=O)N(c3ccc(Cl)cc3)C2=O)c2ccccc21,-6%,1%,?,·,15µM*
CCCOc1ccc(N2C(=O)CC(N3CC=C(c4ccccc4)CC3)C2=O)cc1 (stereo not drawn),14%,-4%,-2%,10µM*,-5%
CN1C(=O)/C(=C/C=C/c2ccco2)C(=O)NC1=S,-11%,-2%,13µM*,·,?
CNC(=O)O/N=C/C(C)(C)S(C)=O (stereo not drawn),3%,0%,·,28µM*,·
Oc1ccc2[nH]cc(CCCCN3CC=C(c4ccccc4)CC3)c2c1,19%,16%,4%,-4%,·
COc1ccc(CCn2c(O)c(C=NCc3cccnc3)c(=O)[nH]c2=O)cc1OC,21%,10%,24%,-7%,27µM*
CCOC(=O)C1CCN(Cc2c(F)cccc2Cl)CC1,1%,-6%,?,-8%,-8%
O=C(Oc1ccccc1)N1CCC2(CCN(Cc3ccccc3)CC2)CC1,-4%,-13%,11%,?,·
CCCCC/C=C\C/C=C\C/C=C\C/C=C\CCCC(=O)NCc1ccoc1,13%,-16%,22µM*,18µM*,·
C[C@H]1CCCC=CC2C[C@H](O)C[C@@H]2[C@H](O)/C=C\C(=O)O1 (stereo partly drawn),37%,3%,-1%,-9%,·
Cc1nn(C(C)(C)C)c(C)c1/C=N/OC(=O)Nc1ccc(Cl)c(Cl)c1,0.22µM*,1µM*,-6%,3%,0%
CC(=O)O[C@]1(c2ccccc2)CCN(C)[C@H]2CCCC[C@@H]21,-29%,5%,-8%,0%,-28%
CCCC1COC(Cn2cncn2)(c2ccc(Cl)cc2Cl)O1 (stereo not drawn),?,18µM*!,?,-10%,-13%
Cc1ccc(/C=C2/C(=O)NC(=O)N(Cc3ccc(F)cc3)C2=O)o1,7%,1%,35µM*,·,·
CCC(=Nc1ccc(OC)cc1OC)c1c(O)n(C2CCCCC2)c(=O)[nH]c1=O,?,6.3µM*,-7%,?,2%
